Measurements as given in PubChem BioAssay AID1159580 (chemical genetic matrix, 2015).
Among all 5,500 compounds or so, about 2,000 (36%) were called active. Roughly 18% stayed inconclusive and do not appear here. No stated cut-off is given here; in the data, active means normalized growth mostly below about 0.91 (no sharp cut-off); inconclusive means no clear call, values can overlap the other calls; inactive means mostly above about 0.92. Some of the results follow.

Assay: chemical genetic growth profiling, strain panel (AID 1159580);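 further: tested at 20 µM; growth read once vehicle control cultures reached saturation at 30 °C; 1 = growth at the plate median or of vehicle wells; lower values mean less growth of the strain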
Conditions: growth OD

Measured: normalized growth

CCCCN(CC)c1c([N+](=O)[O-])cc(C(F)(F)F)cc1[N+](=O)[O-]
inactive: S. cerevisiae deletion strains, locus YJR075W, strain HOC1, hits give low values 1 | S. cerevisiae deletion strains, locus YKL009W, strain mrt4, hits give low values 1.04 | S. cerevisiae deletion strains, locus YKL068W, hits give low values 1.01 | S. cerevisiae deletion strains, locus YKL085W, strain MDH1 (second series), hits give low values 1.01 | S. cerevisiae deletion strains, locus YKL085W, strain MDH1, hits give low values 1.01 | S. cerevisiae deletion strains, locus YKL160W, strain elf1, hits give low values 1.02 | S. cerevisiae deletion strains, locus YKL190W, strain CNB1, hits give low values 1.02 | S. cerevisiae deletion strains, locus YKR001C, strain vps1, hits give low values 1.04 | S. cerevisiae deletion strains, locus YKR026C, strain gcn3, hits give low values 1.02 | S. cerevisiae deletion strains, locus YKR091W, strain srl3, hits give low values 1.01 | S. cerevisiae deletion strains, locus YLL001W, strain dnm1, hits give low values 1.01 | S. cerevisiae deletion strains, locus YLL026W, hits give low values 1 | S. cerevisiae deletion strains, locus YLL041C, strain sdh2, hits give low values 1.01 | S. cerevisiae deletion strains, locus YLR027C, strain aat2, hits give low values 0.996 | S. cerevisiae deletion strains, locus YLR039C, strain RIC1, hits give low values 1.02 | S. cerevisiae deletion strains, locus YLR058C, strain SHM2, hits give low values 1.01 | S. cerevisiae deletion strains, locus YLR102C, strain apc9, hits give low values 1.01 | S. cerevisiae deletion strains, locus YLR113W, strain HOG1, hits give low values 0.973 | S. cerevisiae deletion strains, locus YLR221C, strain rsa3, hits give low values 1 | S. cerevisiae deletion strains, locus YLR258W, strain gsy2, hits give low values 1.01 | S. cerevisiae deletion strains, locus YLR262C, strain YPT6 (second series), hits give low values 0.995 | S. cerevisiae deletion strains, locus YLR262C, strain YPT6, hits give low values 1.02 | S. cerevisiae deletion strains, locus YLR268W, strain sec22, hits give low values 1.02 | S. cerevisiae deletion strains, locus YLR320W, strain mms22, hits give low values 1.02 | S. cerevisiae deletion strains, locus YLR330W, strain CHS5, hits give low values 1.01 | S. cerevisiae deletion strains, locus YLR342W, strain FKS1 (second series), hits give low values 1.08 | S. cerevisiae deletion strains, locus YLR342W, strain FKS1, hits give low values 1 | S. cerevisiae deletion strains, locus YLR357W, strain rsc2, hits give low values 1.03 | S. cerevisiae deletion strains, locus YLR370C, strain arc18, hits give low values 1.01 | S. cerevisiae deletion strains, locus YLR371W, strain rom2, hits give low values 1.01 | S. cerevisiae deletion strains, locus YLR384C, strain iki3, hits give low values 1 | S. cerevisiae deletion strains, locus YLR418C, strain cdc73, hits give low values 1 | S. cerevisiae deletion strains, locus YML016C, strain PPZ1, hits give low values 1.01 | S. cerevisiae deletion strains, locus YML032C, strain rad52, hits give low values 1.02 | S. cerevisiae deletion strains, locus YML120C, strain ndi1, hits give low values 1.03 | S. cerevisiae deletion strains, locus YML124C, strain tub3, hits give low values 1.01 | S. cerevisiae deletion strains, locus YMR058W, strain fet3, hits give low values 1.02 | S. cerevisiae deletion strains, locus YMR078C, strain ctf18, hits give low values 1.01 | S. cerevisiae deletion strains, locus YMR125W, strain sto1, hits give low values 1.01 | S. cerevisiae deletion strains, locus YMR129W, hits give low values 1.02 | S. cerevisiae deletion strains, locus YMR205C, strain PFK2, hits give low values 1 | S. cerevisiae deletion strains, locus YMR223W, strain ubp8, hits give low values 1.02 | S. cerevisiae deletion strains, locus YMR231W, strain pep5, hits give low values 0.997 | S. cerevisiae deletion strains, locus YMR263W, strain SAP30, hits give low values 1.02 | S. cerevisiae deletion strains, locus YMR307W, strain GAS1, hits give low values 0.998 | S. cerevisiae deletion strains, locus YNL067W, strain RPL9B, hits give low values 1.01 | S. cerevisiae deletion strains, locus YNL071W, strain lat1, hits give low values 1.02 | S. cerevisiae deletion strains, locus YNL128W, strain TEP1, hits give low values 1.02 | S. cerevisiae deletion strains, locus YNL153C, strain GIM3, hits give low values 1.01 | S. cerevisiae deletion strains, locus YNL183C, strain NPR1, hits give low values 0.999 | S. cerevisiae deletion strains, locus YNL209W, strain ssb2, hits give low values 1.01 | S. cerevisiae deletion strains, locus YNL233W, strain BNI4, hits give low values 1.01 | S. cerevisiae deletion strains, locus YNL248C, strain rpa49, hits give low values 1.02 | S. cerevisiae deletion strains, locus YNL250W, strain rad50, hits give low values 1 | S. cerevisiae deletion strains, locus YNL271C, strain bni1, hits give low values 1.01 | S. cerevisiae deletion strains, locus YNL298W, strain CLA4, hits give low values 1.01 | S. cerevisiae deletion strains, locus YNL307C, strain MCK1, hits give low values 1.02 | S. cerevisiae deletion strains, locus YNL322C, strain KRE1 (second series), hits give low values 1.01 | S. cerevisiae deletion strains, locus YNL322C, strain KRE1, hits give low values 1.01 | S. cerevisiae deletion strains, locus YNR049C, strain mso1, hits give low values 1.01 | S. cerevisiae deletion strains, locus YNR052C, strain pop2, hits give low values 1.02 | S. cerevisiae deletion strains, locus YOL006C, strain TOP1, hits give low values 1.01 | S. cerevisiae deletion strains, locus YOL012C, strain htz1 0.93 | S. cerevisiae deletion strains, locus YOL147C, strain pex11, hits give low values 1.01 | S. cerevisiae deletion strains, locus YOR001W, strain rrp6, hits give low values 1.03 | S. cerevisiae deletion strains, locus YOR061W, strain CKA2, hits give low values 1.01 | S. cerevisiae deletion strains, locus YOR069W, strain VPS5, hits give low values 1.01 | S. cerevisiae deletion strains, locus YOR070C, strain gyp1, hits give low values 1.02 | S. cerevisiae deletion strains, locus YOR080W, strain dia2, hits give low values 1 | S. cerevisiae deletion strains, locus YOR083W, strain WHI5, hits give low values 1.02 | S. cerevisiae deletion strains, locus YOR106W, strain vam3, hits give low values 0.994 | S. cerevisiae deletion strains, locus YOR136W, strain idh2, hits give low values 1.01 | S. cerevisiae deletion strains, locus YOR144C, strain elg1, hits give low values 1.01 | S. cerevisiae deletion strains, locus YOR184W, strain ser1, hits give low values 1.03 | S. cerevisiae deletion strains, locus YOR231W, strain MKK1, hits give low values 1.06 | S. cerevisiae deletion strains, locus YOR265W, strain rbl2, hits give low values 1.03 | S. cerevisiae deletion strains, locus YOR270C, strain vph1, hits give low values 1.06 | S. cerevisiae deletion strains, locus YOR290C, strain snf2, hits give low values 1.04 | S. cerevisiae deletion strains, locus YOR316C, strain cot1, hits give low values 1.01 | S. cerevisiae deletion strains, locus YPL051W, strain arl3, hits give low values 1 | S. cerevisiae deletion strains, locus YPL055C, strain LGE1, hits give low values 1.01 | S. cerevisiae deletion strains, locus YPL078C, strain atp4, hits give low values 1.02 | S. cerevisiae deletion strains, locus YPL106C, strain sse1, hits give low values 1.03 | S. cerevisiae deletion strains, locus YPL240C, strain hsp82, hits give low values 1.01 | S. cerevisiae deletion strains, locus YPL241C, strain CIN2, hits give low values 1.01 | S. cerevisiae deletion strains, locus YPL256C, strain CLN2, hits give low values 1.05 | S. cerevisiae deletion strains, locus YPR119W, strain clb2, hits give low values 1.01 | S. cerevisiae deletion strains, locus YPR141C, strain kar3, hits give low values 1.01 | S. cerevisiae deletion strains, locus YPR163C, strain tif3, hits give low values 1.01 | S. cerevisiae deletion strains, locus YPR167C, strain met16, hits give low values 1.02 | S. cerevisiae deletion strains, strain wtn01, hits give low values 1.01 | S. cerevisiae strains, strain wild type, hits give low values 1.01
